Laboratory results taken from PubChem BioAssay (NCATS).
Activity calls are given as the source filed them. Calls follow the shape of the dose curve; as a rule, active = well fitted curve in the direction sought with a large enough effect; inactive = no such curve, though single readings can be large or run the other way.

test: qHTS for small molecule inhibitors of Yes1 kinase: Counter Assay (AID 686950); details: series mostly up to 76.9 µM;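 also: no kinase present so only ADP-Glo detection of a fixed ADP amount is tested; luminescence from ADP-Glo reporting ADP in a fixed ATP and ADP mixture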
Procedure, shortened: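 Enzyme-free detection counter-screen: compounds preincubated 20 min in buffer, then 0.08 mM ATP plus 0.02 mM ADP added for 60 min at room temperature; ADP-Glo luminescence. Buffer 50 mM Tris pH 7.5, 10 mM MgCl2, 150 mM NaCl; normalized to ATP+ADP and ATP-only controls.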

Compound | outcome
CN(C)C(=O)c1ccc(S(=O)(=O)c2ccc(NC(=O)[C@@](C)(O)C(F)(F)F)c(Cl)c2)cc1 | inactive
CCCc1nc2c(C)cc(-c3nc4ccccc4n3C)cc2n1Cc1ccc(-c2ccccc2C(=O)O)cc1 | inactive
CC(C)c1onc(-c2c(Cl)cccc2Cl)c1COc1ccc(/C=C/c2cccc(C(=O)O)c2)c(Cl)c1 | inactive
CNC(=O)c1ccc(C)c(-n2c(C)cc(OCc3ccc(F)cc3F)c(Br)c2=O)c1 | inactive
CCOc1ccn(-c2ccc(F)cc2)c(=O)c1C(=O)Nc1ccc(Oc2ccnc(N)c2Cl)c(F)c1 | inactive
O=C(C1CC1)N1CC[C@@H](Cn2c(-c3ccc(-c4ccc5occc5c4)cc3)nc3cnccc32)C1 | inactive
COc1cc(Nc2ncc3c(n2)-c2ccc(Cl)cc2C(c2c(F)cccc2OC)=NC3)ccc1C(=O)O | inactive
COc1cc2nccc(Oc3ccc(NC(=O)NC4CC4)c(Cl)c3)c2cc1C(N)=O | inactive
N#Cc1ccc(C(c2ccc(C#N)cc2)n2cncn2)cc1 | inactive
COc1ccc(COc2cc3oc(=O)c4cc(C(C)O)ccc4c3cc2OC)cc1 (stereo unspecified) | inactive
CN([C@@H](Cc1ccc(OS(=O)(=O)c2cccc3cnccc23)cc1)C(=O)N1CCN(c2ccccc2)CC1)S(=O)(=O)c1cccc2cnccc12 | inactive
C[C@]1(c2nc3c(C(N)=O)cccc3[nH]2)CCCN1 | inactive
Cc1ccc(NC(=O)c2cccc(C(C)(C)C#N)c2)cc1Nc1ccc2ncn(C)c(=O)c2c1 | inactive
O=C(O)CCc1ccc(NCc2cccc(Oc3ccccc3)c2)cc1 | inactive
CCc1ccc(CCOc2ccc(CC3SC(=O)NC3=O)cc2)nc1 (stereo unspecified) | inactive
COc1ccc2c3n(c(=NC(=O)c4cccnc4)nc2c1OC)CCN3 | inactive
CC1(C)SCCN(S(=O)(=O)c2ccc(OCC#CCO)cc2)[C@@H]1C(=O)NO | inactive
Clc1ccc(Nc2nnc(Cc3ccncc3)c3ccccc23)cc1 | inactive

Compound | outcome
CC1(C)CNc2cc(NC(=O)c3cccnc3NCc3ccncc3)ccc21 | inactive
NC(=O)c1ccc(-c2nc(-c3ccc4c(c3)OCO4)c(-c3ccccn3)[nH]2)cc1 | inactive
CS(=O)(=O)c1cccc(CNc2nc(Nc3ccc4c(c3)CCC(=O)N4)ncc2C(F)(F)F)c1 | inactive
Cn1c(=O)c(F)c(Nc2ccc(I)cc2F)c2c(=O)n(C[C@@H](O)CO)cnc21 | inactive
COc1ccc(CC2=NN3C([C@@H](CCc4ccccc4)[C@@H](C)O)=NC(C)C3C(=O)N2)cc1OC (stereo partly specified) | inactive
CC(C)(N)C(=O)N[C@H](COCc1ccccc1)C(=O)N1CCC2(CC1)CN(S(C)(=O)=O)c1ccccc12 | inactive
Cc1csc(NC(=O)c2sc3nc4c(c(C(F)(F)F)c3c2N)CCC4)n1 | inactive
Nc1cccc(S(=O)(=O)N2CCCN(S(=O)(=O)c3ccc4c(c3)OCCO4)CC2)c1 | inactive
Cc1cc(-c2nnc3n2CCCCC3)c(C)n1-c1ccc(F)cc1 | inactive
CCc1cc(Nc2nccc(-c3c(-c4ccc(OC)c(C(=O)Nc5c(F)cccc5F)c4)nc4ccccn34)n2)c(OC)cc1N1CCC(N2CCN(S(C)(=O)=O)CC2)CC1 | inactive
O=c1ncn2nc(Sc3ccc(F)cc3F)ccc2c1-c1c(Cl)cccc1Cl | inactive
Cc1cnc(Nc2ccc(OCCN3CCCC3)cc2)nc1Nc1cccc(S(=O)(=O)NC(C)(C)C)c1 | inactive
CCC(C)n1ncn(-c2ccc(N3CCN(c4ccc(OC[C@H]5CO[C@](Cn6cncn6)(c6ccc(Cl)cc6Cl)O5)cc4)CC3)cc2)c1=O (stereo partly specified) | inactive
COc1ccc(-c2ccc3c(N4CCOCC4)nc(N4C[C@@H](C)O[C@@H](C)C4)nc3n2)cc1CO | inactive
CCC(=O)N[C@H]1CC[C@H](C(=O)N(C)c2ccc(-c3nc4ccccc4o3)cc2)C1 | inactive
O=S(=O)(N=Cc1c(O)ccc2ccccc12)c1cccs1 | inactive
O=c1[nH]c(-c2ccc(C(F)(F)F)cc2)nc2c1CSCC2 | inactive
Nc1nccc(-c2ccc3noc(-c4ccc(Cl)cc4)c3c2)n1 | inactive
